Assay results reported in ChEMBL document CHEMBL1961873, “Compounds: GSK PKIS; Assays: Nanosyn kinase panel” (2012).

Tests used:
[1] = target: Sphingosine kinase 1 (Homo sapiens) (UniProt Q9NYA1); settings: at 1 µM;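 further: mean SPHK1 inhibition value reported from the GSK PKIS kinase panel screen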
[2] = target: T1, Sphingosine kinase 2 (Homo sapiens) (UniProt Q9NRA0); settings: at 0.1 µM
T1 sequence (whole entry): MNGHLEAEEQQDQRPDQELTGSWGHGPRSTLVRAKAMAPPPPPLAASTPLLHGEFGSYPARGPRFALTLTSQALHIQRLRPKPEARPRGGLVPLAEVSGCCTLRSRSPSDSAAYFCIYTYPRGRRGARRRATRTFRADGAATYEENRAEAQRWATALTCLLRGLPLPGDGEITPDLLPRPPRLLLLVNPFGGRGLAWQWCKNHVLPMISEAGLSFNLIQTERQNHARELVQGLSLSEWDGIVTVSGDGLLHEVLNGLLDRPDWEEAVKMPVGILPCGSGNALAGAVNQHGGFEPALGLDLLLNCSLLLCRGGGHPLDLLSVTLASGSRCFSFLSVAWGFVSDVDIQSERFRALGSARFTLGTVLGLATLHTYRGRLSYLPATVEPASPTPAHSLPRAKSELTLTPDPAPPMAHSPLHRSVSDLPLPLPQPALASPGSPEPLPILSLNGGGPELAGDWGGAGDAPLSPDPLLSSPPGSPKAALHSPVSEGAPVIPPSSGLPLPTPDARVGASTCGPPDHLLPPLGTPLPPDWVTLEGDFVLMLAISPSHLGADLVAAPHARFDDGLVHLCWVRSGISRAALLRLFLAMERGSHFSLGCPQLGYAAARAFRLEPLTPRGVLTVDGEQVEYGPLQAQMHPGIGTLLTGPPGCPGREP

[3] = target: T1, Sphingosine kinase 2 (Homo sapiens); settings: at 1 µM
[4] = target: Casein kinase II subunit alpha (Homo sapiens) (UniProt P68400); settings: at 0.1 µM
[5] = target: Casein kinase II subunit alpha (Homo sapiens) (UniProt P68400); settings: at 1 µM
[6] = target: T2, Inhibitor of nuclear factor kappa-B kinase subunit alpha (Homo sapiens) (UniProt O15111); settings: at 0.1 µM
T2 sequence (whole entry): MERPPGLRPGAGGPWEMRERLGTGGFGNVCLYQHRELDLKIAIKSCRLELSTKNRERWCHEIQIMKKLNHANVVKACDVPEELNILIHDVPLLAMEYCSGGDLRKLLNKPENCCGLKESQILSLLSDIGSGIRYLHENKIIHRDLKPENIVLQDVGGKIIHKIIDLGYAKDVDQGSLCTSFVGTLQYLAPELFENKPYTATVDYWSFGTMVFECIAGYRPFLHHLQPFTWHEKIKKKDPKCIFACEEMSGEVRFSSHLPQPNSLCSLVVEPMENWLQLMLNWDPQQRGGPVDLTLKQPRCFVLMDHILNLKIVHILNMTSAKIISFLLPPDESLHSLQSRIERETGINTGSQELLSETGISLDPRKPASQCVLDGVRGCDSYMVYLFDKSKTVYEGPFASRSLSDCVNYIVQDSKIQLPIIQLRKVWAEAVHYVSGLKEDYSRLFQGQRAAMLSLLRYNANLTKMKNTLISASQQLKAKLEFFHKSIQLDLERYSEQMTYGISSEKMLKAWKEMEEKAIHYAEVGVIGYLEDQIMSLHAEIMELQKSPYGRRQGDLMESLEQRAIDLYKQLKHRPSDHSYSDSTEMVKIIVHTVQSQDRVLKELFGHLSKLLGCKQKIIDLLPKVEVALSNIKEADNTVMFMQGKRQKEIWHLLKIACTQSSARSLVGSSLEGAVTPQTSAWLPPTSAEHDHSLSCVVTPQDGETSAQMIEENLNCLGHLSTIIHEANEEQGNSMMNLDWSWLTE

[7] = target: T2, Inhibitor of nuclear factor kappa-B kinase subunit alpha (Homo sapiens); settings: at 1 µM
[8] = target: T3, Inhibitor of nuclear factor kappa-B kinase subunit beta (Homo sapiens) (UniProt O14920); settings: at 0.1 µM
T3 sequence (whole entry): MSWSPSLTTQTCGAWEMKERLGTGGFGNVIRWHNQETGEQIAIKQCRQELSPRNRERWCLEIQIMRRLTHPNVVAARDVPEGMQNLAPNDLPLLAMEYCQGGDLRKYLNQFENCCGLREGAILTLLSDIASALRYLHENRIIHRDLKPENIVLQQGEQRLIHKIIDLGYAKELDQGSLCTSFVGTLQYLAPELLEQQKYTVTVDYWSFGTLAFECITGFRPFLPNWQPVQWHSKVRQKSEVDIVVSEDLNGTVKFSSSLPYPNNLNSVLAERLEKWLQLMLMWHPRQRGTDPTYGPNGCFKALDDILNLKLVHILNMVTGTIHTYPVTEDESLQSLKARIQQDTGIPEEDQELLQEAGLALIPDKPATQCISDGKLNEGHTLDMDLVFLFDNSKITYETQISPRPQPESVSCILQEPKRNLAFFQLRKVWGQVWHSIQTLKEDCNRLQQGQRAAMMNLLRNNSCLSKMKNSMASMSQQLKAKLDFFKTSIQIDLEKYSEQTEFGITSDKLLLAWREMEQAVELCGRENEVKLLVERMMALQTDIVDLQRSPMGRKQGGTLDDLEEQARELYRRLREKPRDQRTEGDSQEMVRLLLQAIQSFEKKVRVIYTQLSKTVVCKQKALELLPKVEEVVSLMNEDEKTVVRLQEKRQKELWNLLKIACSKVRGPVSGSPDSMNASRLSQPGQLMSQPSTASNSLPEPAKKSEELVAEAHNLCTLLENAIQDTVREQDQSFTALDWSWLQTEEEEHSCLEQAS

[9] = target: T3, Inhibitor of nuclear factor kappa-B kinase subunit beta (Homo sapiens); settings: at 1 µM
[10] = target: T4, Inhibitor of nuclear factor kappa-B kinase subunit epsilon (Homo sapiens) (UniProt Q14164); settings: at 0.1 µM
T4 sequence (whole entry): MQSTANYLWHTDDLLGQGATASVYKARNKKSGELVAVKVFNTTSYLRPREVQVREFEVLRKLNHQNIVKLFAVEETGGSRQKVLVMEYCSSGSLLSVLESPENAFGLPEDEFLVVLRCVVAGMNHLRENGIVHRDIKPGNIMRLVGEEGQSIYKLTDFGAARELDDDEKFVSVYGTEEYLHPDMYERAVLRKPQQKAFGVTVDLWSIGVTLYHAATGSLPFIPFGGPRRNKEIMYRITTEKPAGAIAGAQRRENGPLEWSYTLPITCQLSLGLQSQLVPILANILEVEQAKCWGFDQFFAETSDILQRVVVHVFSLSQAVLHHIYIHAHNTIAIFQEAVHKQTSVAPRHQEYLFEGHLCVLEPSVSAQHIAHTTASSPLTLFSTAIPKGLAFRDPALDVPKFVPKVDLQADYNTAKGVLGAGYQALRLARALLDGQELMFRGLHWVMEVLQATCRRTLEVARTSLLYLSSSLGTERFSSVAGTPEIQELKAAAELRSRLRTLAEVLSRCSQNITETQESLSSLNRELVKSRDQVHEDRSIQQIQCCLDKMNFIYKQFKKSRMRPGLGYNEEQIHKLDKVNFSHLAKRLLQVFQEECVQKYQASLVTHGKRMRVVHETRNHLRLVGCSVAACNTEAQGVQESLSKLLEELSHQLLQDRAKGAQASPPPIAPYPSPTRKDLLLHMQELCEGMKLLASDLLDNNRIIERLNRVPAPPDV

[11] = target: T4, Inhibitor of nuclear factor kappa-B kinase subunit epsilon (Homo sapiens); settings: at 1 µM
[12] = target: T5, Serine/threonine-protein kinase Nek1 (Homo sapiens) (UniProt Q96PY6); settings: at 0.1 µM
T5 sequence (whole entry): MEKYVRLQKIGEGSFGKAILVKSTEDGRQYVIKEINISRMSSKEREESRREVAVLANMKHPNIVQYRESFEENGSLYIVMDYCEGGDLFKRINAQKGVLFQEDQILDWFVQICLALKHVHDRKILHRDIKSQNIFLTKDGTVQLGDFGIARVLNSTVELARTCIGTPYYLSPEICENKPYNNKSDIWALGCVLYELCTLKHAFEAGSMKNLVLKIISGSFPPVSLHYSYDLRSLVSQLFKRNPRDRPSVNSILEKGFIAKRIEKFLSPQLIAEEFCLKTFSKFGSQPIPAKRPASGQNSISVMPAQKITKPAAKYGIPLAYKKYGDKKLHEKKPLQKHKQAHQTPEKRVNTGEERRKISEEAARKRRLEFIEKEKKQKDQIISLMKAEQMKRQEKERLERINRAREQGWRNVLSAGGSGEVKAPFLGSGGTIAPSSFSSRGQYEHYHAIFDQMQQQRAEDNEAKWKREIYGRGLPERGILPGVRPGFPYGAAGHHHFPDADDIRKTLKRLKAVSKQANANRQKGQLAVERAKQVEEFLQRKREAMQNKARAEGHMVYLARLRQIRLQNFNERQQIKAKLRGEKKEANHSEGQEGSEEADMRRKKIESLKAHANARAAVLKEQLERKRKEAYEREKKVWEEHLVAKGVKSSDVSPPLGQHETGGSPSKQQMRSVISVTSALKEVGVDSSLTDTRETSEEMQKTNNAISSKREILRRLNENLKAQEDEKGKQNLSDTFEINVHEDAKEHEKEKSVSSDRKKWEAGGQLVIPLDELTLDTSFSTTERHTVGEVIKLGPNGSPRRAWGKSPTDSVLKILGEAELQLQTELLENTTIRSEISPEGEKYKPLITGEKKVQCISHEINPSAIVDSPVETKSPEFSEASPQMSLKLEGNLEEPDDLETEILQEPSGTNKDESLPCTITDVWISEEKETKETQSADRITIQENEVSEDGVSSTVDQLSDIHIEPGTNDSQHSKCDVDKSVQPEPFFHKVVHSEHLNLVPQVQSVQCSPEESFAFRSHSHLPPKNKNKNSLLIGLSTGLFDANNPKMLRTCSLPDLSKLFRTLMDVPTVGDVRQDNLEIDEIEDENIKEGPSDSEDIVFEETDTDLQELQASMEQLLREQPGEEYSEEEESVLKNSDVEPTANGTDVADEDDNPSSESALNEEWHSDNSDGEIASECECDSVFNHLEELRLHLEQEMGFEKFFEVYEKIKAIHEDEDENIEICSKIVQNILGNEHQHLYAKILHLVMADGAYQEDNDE

[13] = target: T5, Serine/threonine-protein kinase Nek1 (Homo sapiens); settings: at 1 µM
[14] = target: T6, Serine/threonine-protein kinase Nek2 (Homo sapiens) (UniProt P51955); settings: at 0.1 µM
T6 sequence (whole entry): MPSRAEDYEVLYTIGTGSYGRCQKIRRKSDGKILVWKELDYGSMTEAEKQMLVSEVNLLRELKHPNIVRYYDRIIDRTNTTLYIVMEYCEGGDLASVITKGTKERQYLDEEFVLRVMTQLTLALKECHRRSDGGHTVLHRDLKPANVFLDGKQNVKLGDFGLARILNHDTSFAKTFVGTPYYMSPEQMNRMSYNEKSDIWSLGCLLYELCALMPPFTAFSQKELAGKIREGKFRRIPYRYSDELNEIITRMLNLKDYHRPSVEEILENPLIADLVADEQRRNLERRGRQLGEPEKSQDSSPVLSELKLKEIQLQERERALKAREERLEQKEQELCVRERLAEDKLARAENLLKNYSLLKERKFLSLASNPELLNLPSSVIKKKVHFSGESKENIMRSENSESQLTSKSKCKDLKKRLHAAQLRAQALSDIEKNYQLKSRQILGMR

[15] = target: T6, Serine/threonine-protein kinase Nek2 (Homo sapiens); settings: at 1 µM
[16] = target: Serine/threonine-protein kinase Nek6 (Homo sapiens) (UniProt Q9HC98); settings: at 0.1 µM
[17] = target: Serine/threonine-protein kinase Nek6 (Homo sapiens) (UniProt Q9HC98); settings: at 1 µM
[18] = target: Serine/threonine-protein kinase Nek7 (Homo sapiens) (UniProt Q8TDX7); settings: at 0.1 µM
[19] = target: Serine/threonine-protein kinase Nek7 (Homo sapiens) (UniProt Q8TDX7); settings: at 1 µM
[20] = target: T7, Serine/threonine-protein kinase Nek9 (Homo sapiens) (UniProt Q8TD19); settings: at 0.1 µM;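 further: reported value is the mean percent inhibition of NEK9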
T7 sequence (whole entry): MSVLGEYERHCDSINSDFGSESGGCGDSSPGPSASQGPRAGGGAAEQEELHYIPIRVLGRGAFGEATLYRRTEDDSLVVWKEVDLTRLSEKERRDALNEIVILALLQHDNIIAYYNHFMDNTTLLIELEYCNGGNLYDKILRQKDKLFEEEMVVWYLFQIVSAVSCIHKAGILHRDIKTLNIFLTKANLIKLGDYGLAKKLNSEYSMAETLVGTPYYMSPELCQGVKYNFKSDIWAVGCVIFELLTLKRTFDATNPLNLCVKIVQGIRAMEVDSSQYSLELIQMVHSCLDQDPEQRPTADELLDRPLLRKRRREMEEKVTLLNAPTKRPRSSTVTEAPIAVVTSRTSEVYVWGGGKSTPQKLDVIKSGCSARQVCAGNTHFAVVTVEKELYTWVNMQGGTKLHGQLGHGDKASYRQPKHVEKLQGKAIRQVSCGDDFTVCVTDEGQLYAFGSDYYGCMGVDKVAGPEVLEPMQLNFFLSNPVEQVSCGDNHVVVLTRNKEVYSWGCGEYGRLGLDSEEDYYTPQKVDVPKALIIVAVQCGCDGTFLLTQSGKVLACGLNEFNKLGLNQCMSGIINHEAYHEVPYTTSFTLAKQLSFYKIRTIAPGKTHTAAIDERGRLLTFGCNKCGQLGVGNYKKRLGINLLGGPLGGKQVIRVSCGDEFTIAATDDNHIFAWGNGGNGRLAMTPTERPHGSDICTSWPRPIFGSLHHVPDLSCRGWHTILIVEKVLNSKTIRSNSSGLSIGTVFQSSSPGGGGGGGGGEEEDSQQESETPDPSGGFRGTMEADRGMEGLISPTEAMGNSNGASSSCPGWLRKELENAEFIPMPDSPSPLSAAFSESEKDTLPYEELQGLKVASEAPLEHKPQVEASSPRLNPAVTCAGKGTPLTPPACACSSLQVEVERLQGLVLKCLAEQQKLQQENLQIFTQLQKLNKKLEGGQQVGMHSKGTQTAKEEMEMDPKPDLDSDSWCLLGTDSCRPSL

Chain of Casein kinase II subunit alpha (Homo sapiens) (P68400 whole entry, looked up): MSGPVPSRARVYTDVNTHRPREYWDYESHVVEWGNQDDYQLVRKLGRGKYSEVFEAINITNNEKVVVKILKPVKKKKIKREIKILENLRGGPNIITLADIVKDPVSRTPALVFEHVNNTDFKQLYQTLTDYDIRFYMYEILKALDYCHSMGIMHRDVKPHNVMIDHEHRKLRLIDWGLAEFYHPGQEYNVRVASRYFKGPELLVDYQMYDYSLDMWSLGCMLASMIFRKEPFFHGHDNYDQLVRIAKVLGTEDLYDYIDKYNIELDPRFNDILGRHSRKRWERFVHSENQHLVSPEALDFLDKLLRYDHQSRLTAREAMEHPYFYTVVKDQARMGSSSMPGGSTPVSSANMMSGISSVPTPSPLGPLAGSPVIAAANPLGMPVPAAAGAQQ
Chain of Serine/threonine-protein kinase Nek6 (Homo sapiens) (Q9HC98 whole entry): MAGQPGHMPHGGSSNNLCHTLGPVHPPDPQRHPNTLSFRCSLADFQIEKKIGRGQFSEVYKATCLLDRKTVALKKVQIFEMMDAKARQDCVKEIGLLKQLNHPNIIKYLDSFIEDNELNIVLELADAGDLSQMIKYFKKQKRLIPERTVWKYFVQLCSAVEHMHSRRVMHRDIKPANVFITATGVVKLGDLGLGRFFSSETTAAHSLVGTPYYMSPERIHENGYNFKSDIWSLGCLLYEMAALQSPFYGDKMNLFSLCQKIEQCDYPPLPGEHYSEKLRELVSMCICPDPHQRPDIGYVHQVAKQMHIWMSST
Chain of Serine/threonine-protein kinase Nek7 (Homo sapiens) (Q8TDX7 whole entry, looked up): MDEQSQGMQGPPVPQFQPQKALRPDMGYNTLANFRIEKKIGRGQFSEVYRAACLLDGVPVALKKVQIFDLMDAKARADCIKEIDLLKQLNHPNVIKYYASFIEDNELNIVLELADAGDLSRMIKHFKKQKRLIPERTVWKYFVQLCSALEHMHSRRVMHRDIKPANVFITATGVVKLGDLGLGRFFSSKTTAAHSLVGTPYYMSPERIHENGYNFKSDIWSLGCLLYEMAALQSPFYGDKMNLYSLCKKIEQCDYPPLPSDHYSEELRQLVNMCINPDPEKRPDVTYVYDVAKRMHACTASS
Chain of Sphingosine kinase 1 (Homo sapiens) (Q9NYA1 whole entry): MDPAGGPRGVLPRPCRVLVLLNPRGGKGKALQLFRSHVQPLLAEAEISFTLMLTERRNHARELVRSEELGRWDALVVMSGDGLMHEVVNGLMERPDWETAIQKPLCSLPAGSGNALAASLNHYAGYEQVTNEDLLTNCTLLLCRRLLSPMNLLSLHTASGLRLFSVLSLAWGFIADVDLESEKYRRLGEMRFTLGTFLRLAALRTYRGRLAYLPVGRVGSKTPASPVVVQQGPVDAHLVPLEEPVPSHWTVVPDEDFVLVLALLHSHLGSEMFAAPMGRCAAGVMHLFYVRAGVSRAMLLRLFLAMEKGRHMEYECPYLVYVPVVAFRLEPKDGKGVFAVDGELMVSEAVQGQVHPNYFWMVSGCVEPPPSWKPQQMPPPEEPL

SMILES	inhibition [1] [%]	inhibition [2] [%]	inhibition [3] [%]	inhibition [4] [%]	inhibition [5] [%]	inhibition [6] [%]	inhibition [7] [%]	inhibition [8] [%]	inhibition [9] [%]	inhibition [10] [%]	inhibition [11] [%]	inhibition [12] [%]	inhibition [13] [%]	inhibition [14] [%]	inhibition [15] [%]	inhibition [16] [%]	inhibition [17] [%]	inhibition [18] [%]	inhibition [19] [%]	inhibition [20] [%]
CCn1c(-c2nonc2N)nc2c(C#CC(C)(C)O)nc(OCCNC)cc21	0.34	0.23	3.77	3.96	3.67	8.37	7.87	7.32	8.81	15.2	46.6	1.96	2.74	5.33	2.6	2.62	1.71	4.06	9.15	7.21
Cc1cc(-c2ccccn2)cc(C)c1/C=C/c1cncc(-c2nn[nH]n2)c1	0.83	0	0	7.89	6.35	5.76	7.54	4.37	6.71	7.41	5.98	1.6	2.75	5.75	4.38	0.78	3.18	2.68	7.82	5.24
